PubChem BioAssay (EPA / NIEHS)
Records with an inconclusive call do not appear. Activity calls are given as the source filed them. The calls were made as follows: active = hit-call score of the fitted dose curve at least 0.9, where 1 is the maximum; inconclusive = response in the unintended direction; inactive = score below 0.9.

target: Cellular tumor antigen p53 (Homo sapiens) (UniProt P04637); test: TOX21_p53_BLA_p4_ratio: Tox21 HCT-116 p53 Agonism Beta-lactamase Assay, Ratio, Phase 4 (AID 2283601)
Method in brief: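 HCT-116 p53 beta-lactamase reporter cells (4000/well) preincubated 5 h, then compound (217-fold dilution of DMSO stock) for 16 h at 37C. CCF4-AM substrate added 2 h at room temperature; 460/530 nm emission ratio fitted upward versus DMSO.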

Sequence of Cellular tumor antigen p53 (Homo sapiens) (P04637 whole entry, looked up): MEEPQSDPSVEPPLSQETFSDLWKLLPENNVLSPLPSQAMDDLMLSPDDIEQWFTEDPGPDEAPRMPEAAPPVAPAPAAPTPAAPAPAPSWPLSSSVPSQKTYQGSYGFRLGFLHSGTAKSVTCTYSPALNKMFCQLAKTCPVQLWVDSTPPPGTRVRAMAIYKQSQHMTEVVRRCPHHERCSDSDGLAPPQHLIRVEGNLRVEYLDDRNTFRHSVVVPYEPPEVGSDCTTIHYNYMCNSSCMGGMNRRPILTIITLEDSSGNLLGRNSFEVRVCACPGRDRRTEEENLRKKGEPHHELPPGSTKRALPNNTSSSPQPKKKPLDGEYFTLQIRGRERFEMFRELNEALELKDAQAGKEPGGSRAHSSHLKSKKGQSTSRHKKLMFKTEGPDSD

Row | Structure (SMILES) | AC50 | outcome
1 | CCCCc1oc2ccc(NS(C)(=O)=O)cc2c1C(=O)c1ccc(OCCCN(CCCC)CCCC)cc1 | 43.1 µM (active) | 
2 | Cc1ccc2nc(N)[nH]c(=O)c2c1Sc1ccncc1 |  | inactive
3 | CON=C(C(=O)N[C@@H]1C(=O)N2C(C(=O)O)=C(COC(N)=O)CS[C@H]12)c1ccco1 |  | inactive
4 | CC1(C)S[C@@H]2[C@H](NC(=O)Cc3ccccc3)C(=O)N2[C@H]1C(=O)O (tested in a mixture with another compound) |  | inactive
5 | O=S(=O)(O)c1ccc(O)cc1 |  | inactive
6 | CNc1ccc(O)cc1 |  | inactive
7 | O=[N+]([O-])c1c(Cl)cccc1-c1c[nH]cc1Cl |  | inactive
8 | CC(C)NCC1CCc2cc(CO)c([N+](=O)[O-])cc2N1 (stereo not given) |  | inactive
9 | CC(C)(C)OC(=O)N1C[C@@H](F)C[C@H]1C(=O)O |  | inactive
10 | N#CCc1cccc(C(F)(F)F)c1 |  | inactive
11 | COc1cc(C(=O)OCCCN2CCCN(CCCOC(=O)c3cc(OC)c(OC)c(OC)c3)CC2)cc(OC)c1OC |  | inactive
12 | CC[C@@]1([C@@H]2O[C@@H]([C@H]3O[C@@](O)(CO)[C@H](C)C[C@@H]3C)C[C@@H]2C)CC[C@H]([C@]2(C)CC[C@]3(C[C@H](O)[C@@H](C)[C@@H]([C@@H](C)[C@@H](OC)[C@H](C)C(=O)O)O3)O2)O1 (stereo in doubt) |  | inactive
13 | CC(C)(C#N)Nc1nc(Cl)nc(NC2CC2)n1 |  | inactive
14 | Oc1c(Cl)cc(Cl)c2cccnc12 | 6.25 µM (active) | 
15 | O=C(O)CCC(=O)C(=O)O |  | inactive
16 | CCCCCCCC(=O)CC[C@@H]1[C@@H](C/C=C\CCCC(=O)OC(C)C)[C@@H](O)C[C@H]1O | 43.6 µM (active) | 
17 | CO[C@@H]1[C@@H](O[C@@H]2O[C@H](C)[C@@H](O[C@H]3C[C@@](C)(O)[C@@H](OC(=O)CC(C)C)[C@H](C)O3)[C@H](N(C)C)[C@H]2O)[C@@H](CC=O)C[C@@H](C)C(=O)/C=C/C2OC2C[C@@H](C)OC(=O)C[C@H]1OC(C)=O (stereo not given in full) |  | inactive
18 | O=C(NCC1CCCCN1)c1cc(OCC(F)(F)F)ccc1OCC(F)(F)F (stereo not given) |  | inactive
19 | O=C(Oc1cccc2cccnc12)c1ccccc1 |  | inactive
20 | COc1cc(C=C2CCCC(=Cc3ccc(O)c(OC)c3)C2=O)ccc1O |  | inactive

Row | Structure (SMILES) | AC50 | outcome
21 | CCCOc1ccc(C(=O)OCCN(CC)CC)cc1N |  | inactive
22 | CC(C)(C)C(=O)O |  | inactive
23 | O=C(CCS)OCC(COC(=O)CCS)(COC(=O)CCS)COC(=O)CCS |  | inactive
24 | Cc1ccc(S(=O)(=O)NC(=O)NC2CCCCCCC2)cc1 |  | inactive
25 | Cc1cccc(C)c1OCC(=O)N[C@@H](Cc1ccccc1)[C@@H](O)C[C@H](Cc1ccccc1)NC(=O)[C@H](C(C)C)N1CCCNC1=O |  | inactive
26 | CCCCCCCCCCCC[n+]1ccc2ccccc2c1 | 21.8 µM (active) | 
27 | Cc1ccccn1 |  | inactive
28 | Cc1cc(O)c(C(C)(C)C)cc1Sc1cc(C(C)(C)C)c(O)cc1C | 31.5 µM (active) | 
29 | CCCC(C(=O)OCCN(CC)CC)(c1ccccc1)c1ccccc1 |  | inactive
30 | CCCCCCCCCCCCCCCCCCNC(=O)OC1CCN(C(=O)OC[C@H](COC(=O)N(Cc2cccc[n+]2CC)C(=O)c2ccccc2OC)OC)CC1 | 38.4 µM (active) | 
31 | CCCCCCCCCCCCCCC(=O)O |  | inactive
32 | CC(C)(O)c1ccccc1CC[C@@H](SCC1(CC(=O)O)CC1)c1cccc(/C=C/c2ccc3ccc(Cl)cc3n2)c1 | 18.8 µM (active) | 
33 | CO[C@@]12[C@H](COC(N)=O)C3=C(C(=O)C(C)=C(N)C3=O)N1C[C@@H]1N[C@@H]12 | 20.8 µM (active) | 
34 | CC(C)OC(=O)OCOP(=O)(CO[C@H](C)Cn1cnc2c(N)ncnc21)OCOC(=O)OC(C)C |  | inactive
35 | CSc1ccc2c(c1)C(N1CCN(C)CC1)Cc1ccccc1S2 (stereo not given) | 42.4 µM (active) | 
36 | Oc1c(Br)cc(Br)c2cccnc12 |  | inactive
37 | OCCN1CCN(CC/C=C2/c3ccccc3Sc3ccc(C(F)(F)F)cc32)CC1 |  | inactive
38 | CC(=O)Oc1ccc(C2(c3ccc(OC(C)=O)cc3)Oc3ccccc3NC2=O)cc1 |  | inactive
39 | O=C(O)c1ccc(-n2nc(-c3ccccc3O)nc2-c2ccccc2O)cc1 |  | inactive
40 | CN1CC(=O)N/C1=N/C(=O)Nc1cccc(Cl)c1 |  | inactive
